PABP FP inh: PABP poly(A) RNA binding inhibitors, primary screen, biochemical, fluorescence polarization, uHTS; calls only at 35 µM; AID 2014, 2009; Polyadenylate-binding protein 1 (Homo sapiens), P11940; actives 1% (n = 290,000);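 further: calls also rest on retests at 20 µM and on dose response follow-up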
Target sequence (P11940 whole entry, looked up): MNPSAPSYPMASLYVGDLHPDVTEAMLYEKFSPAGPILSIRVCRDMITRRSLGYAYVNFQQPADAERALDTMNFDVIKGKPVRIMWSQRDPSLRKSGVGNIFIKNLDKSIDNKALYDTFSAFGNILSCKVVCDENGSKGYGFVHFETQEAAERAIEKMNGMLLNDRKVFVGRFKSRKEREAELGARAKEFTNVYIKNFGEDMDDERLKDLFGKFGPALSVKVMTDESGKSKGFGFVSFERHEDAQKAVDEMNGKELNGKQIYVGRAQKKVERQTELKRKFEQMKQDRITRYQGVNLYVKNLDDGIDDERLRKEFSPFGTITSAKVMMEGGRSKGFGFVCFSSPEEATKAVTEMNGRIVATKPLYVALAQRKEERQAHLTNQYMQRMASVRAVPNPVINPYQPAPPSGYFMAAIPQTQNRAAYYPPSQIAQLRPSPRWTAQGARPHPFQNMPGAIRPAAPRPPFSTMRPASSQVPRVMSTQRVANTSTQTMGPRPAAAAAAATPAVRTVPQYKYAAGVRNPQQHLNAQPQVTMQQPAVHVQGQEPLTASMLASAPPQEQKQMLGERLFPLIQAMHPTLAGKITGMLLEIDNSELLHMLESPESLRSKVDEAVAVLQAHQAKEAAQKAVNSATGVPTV
eIF4H inh: human eIF4H binding inhibitors, primary screen, translation initiation inhibitor project, biochemical, uHTS, fluorescence polarization; Eukaryotic translation initiation factor 4H (Homo sapiens), Q15056; eIF4H fluorescence polarization binding assay; inhibition, % at 35 µM; actives 0.94% (n = 290,000); AID 2012, 2009;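 further: calls also rest on retests at 20 µM and on dose response follow-up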
A3G deaminase: APOBEC3G DNA deaminase inhibitors, primary screen, biochemical, fluorescence, single-stranded DNA substrate, uHTS; DNA dC->dU-editing enzyme APOBEC-3G (Homo sapiens), Q9HC16; recombinant A3G, ssDNA deamination FAM/TAMRA fluorescence; inhibition, % at 20 µM; actives 0.28% (n = 330,000);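 active means inhibition of at least 40% at 20 µM, with no more than 30% in the related APOBEC3A deaminase screen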;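 further: plate controls were DMSO wells with A3G for no effect and wells lacking A3G enzyme for full effect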
PHOSPHO1 block: PubChem AID 1565. Phosphoethanolamine/phosphocholine phosphatase (Homo sapiens), Q8TCT1. recombinant PHOSPHO1, absorbance phosphatase assay. inhibition, % at 13.3 µM. actives 1.1% (n = 290,000); in the data active means inhibition above about 60%
MLLE-PAM2 inh: inhibitors of PABP1 MLLE–PAM2 peptide binding, primary screen, biochemical, fluorescence polarization, FITC-PAM2, GST-MLLE. Polyadenylate-binding protein 1 (Homo sapiens), P11940. inhibition, % at 20 µM. actives 0.36% (n = 360,000); in the data active means inhibition above about 35%, passing the limit was not always enough;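 further: plate controls were DMSO wells with GST-MLLE for no effect and wells lacking GST-MLLE protein for full effect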
A3A deaminase: APOBEC3A ssDNA deaminase inhibitors, primary screen, selectivity assay for APOBEC3G inhibitor project, biochemical, FAM/TAMRA oligo cleavage fluorescence | recombinant A3A, FAM/TAMRA ssDNA deamination fluorescence | actives 0.41% (n = 330,000) | inhibition, % at 20 µM;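 active means at least 40% inhibition at 20 µM here, with at most 30% in a related deaminase screen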;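 further: plate controls were A3A with DMSO for no effect and wells lacking A3A enzyme for full effect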
Numbers without * were called inactive; i = inactive; u = inconclusive; x = not tested or not shown; + = active, no number; ! = a repeat was not active. Only some compounds are listed: those with a hit (about 2.6% of all), similar ones and a draw of the others. Unless noted, how the calls were made is not given here.

SMILES	PABP FP inh	eIF4H inh	A3G deaminase	PHOSPHO1 block	MLLE-PAM2 inh	A3A deaminase
CC(=O)N1N=C(c2cccc(Cl)c2)OC1c1ccc(C(C)C)cc1 (stereo unspecified)	i	-11	-3	2	14	-3
COCCn1c(C)cc(C(=O)CSc2nc3ccccc3o2)c1C	i	19	-2	98*	-9	2
CCOC(=O)C1CCN(C(=O)COC(=O)CSc2ccc([N+](=O)[O-])cc2)CC1	x	x	-9	x	42*	1
CCN(CC)C(=S)Sc1c(-c2ccccc2)c2cc(Cl)ccc2[nH]c1=O	i	-4	-4	88*	23	-3
CCOC(=O)c1nc2sc3c(c2c(=O)[nH]1)CCCC3	+	u	-1	-14	-6	3
Cc1ccc(OCCn2c(SCCO)nc3c(N)ncnc32)cc1	i	15	-8	31	-9	-4
O=C(c1c(F)cccc1F)N1CCCC(c2nc(-c3ccc(F)cc3)no2)C1 (stereo unspecified)	i	-6	-1	62*	-4	-2
C[C@@H]1CN([C@@H](C)CO)C(=O)c2cc(Br)cnc2O[C@H]1CN(C)Cc1cccc(C(=O)O)c1	x	x	x	x	-1	x
O=C(NNS(=O)(=O)c1ccc(F)cc1)c1ccc(S(=O)(=O)N2CCCCC2)cc1	i	+	-1	-5	4	5
O=C(O)c1cccc2c1C(=O)c1ccccc1C2=O	i	-7	1	-43	13	3
O=c1c2c([nH]c3ccccc13)C(=C1CCCC1)CC2	+	82*	24	21	4	24
C=CCNc1ncnc2c1ncn2[C@H]1CN(CCc2ccccc2)C[C@@H](CO)O1	x	x	x	x	0	x
O=C(N/N=C\c1c(O)ccc2ccccc12)c1ccc(S(=O)(=O)N2CCCCC2)cc1	+	64*	-178	-2	-155	-111
CCC(=O)OC1(C)C(=O)C=C2C=C(c3ccsc3)OC=C2C1=O (stereo unspecified)	+	93*	0	9	-28	5
COCCn1c(SC(C(=O)Nc2cc(C)ccc2OC)c2ccccc2)nnc1-c1ccc(Cl)cc1 (stereo unspecified)	i	8	-3	63*	-4	6
CSc1ccccc1NC(=O)CN(C)CC(=O)Nc1ccccc1N1CCOCC1	i	+	-6	4	-5	-2
CCC(=O)Nc1cccc(C2=NOC3(C2)C[C@@H](C(N)=O)N(C(=O)COc2ccc(Cl)cc2)C3)c1 (stereo partly specified)	i	-19	-13	18	-3	0
O=C(CCN1C(=O)/C(=C/c2ccccc2Cl)SC1=S)NN1CCOCC1	i	-13	-2	32	25	-4
COc1ccc(Nc2cc(C(=O)NC3CCCC3)c3ccccc3n2)c(OC)c1	i	-11	-2	8	-3	-3
O=C(Nc1ccc(Cl)cc1)N1CCN(C(=O)C2CCCO2)CC1 (stereo unspecified)	i	-8	-4	63*	-8	0
O=C(Nc1ccccc1Cl)C(Cl)C(=O)c1ccccc1 (stereo unspecified)	i	8.0*	-5	8	23	1
CN(C)S(=O)(=O)c1cccc(NC(=O)c2cc3c(=O)n4ccccc4nc3s2)c1	i	-13	0	6	-8	0
CN(CC(=O)Nc1cccc(F)c1)CC(=O)NC(c1ccccc1)c1ccccc1	x	x	-9	x	-4	-4
O=C(O)c1[nH]c2ccccc2c1C(c1cc(Br)ccc1O)c1c(C(=O)O)[nH]c2ccccc12	i	27	1	-14	5	-1
CCSc1sccc1C1C(C#N)=C(N)N(c2cccnc2)C2=C1C(=O)CCC2 (stereo unspecified)	i	14	2	20	45*	5
SMILES	PABP FP inh	eIF4H inh	A3G deaminase	PHOSPHO1 block	MLLE-PAM2 inh	A3A deaminase
Cc1cc(C)c2nc(-c3ccccn3)cc(C(=O)NCc3ccco3)c2c1	+	48*	14	-31	1	36
O=C1c2cccc3cc([N+](=O)[O-])cc(c23)C(=O)N1/N=C/c1ccc(O)cc1O	+	91*	7	-1	2	7
Cc1nnc(SCc2cc(=O)oc3ccc4ccccc4c23)n1Cc1ccccc1	i	30	-6	-12	3	1
COC(=O)c1ccc(NC(=O)C2CCN(C(=O)c3cc(OC)c(OC)c(OC)c3)CC2)cc1	i	-3	14	106*	-144	33
O=C1CCNc2cc3ccccc3cc21	+	82*	13	-27	24	8
C#CCOCC1CN(C)C(=O)O1 (stereo unspecified)	x	x	x	x	0	x
S=c1[nH]nc(-c2n[nH]c3c2CCC3)n1/N=C/C=C/c1ccccc1	i	0	27	-35	-27	-5
CCOc1ccccc1-n1nnnc1SCC(=O)NC(=O)NCc1ccco1	+	61*	9	59	-71	17
CCCNC(=O)CN1C(=O)COc2ccc(S(=O)(=O)N3CC(C)CC(C)C3)cc21 (stereo unspecified)	i	3	-2	74*	-5	-4
CCN(CC(=O)NCc1cccs1)C(=O)CCC(=O)c1ccc(F)cc1	x	x	-2	x	9	-2
COc1cccc(NC(=O)CSc2nnnn2C2CCCCC2)c1	i	-1	-9	18	10	-1
CCCNC(=O)N1CCN(S(=O)(=O)c2ccc3c(c2)OCCO3)CC1	x	x	-4	x	8	0
O=c1c2c(-c3ccco3)csc2nc(SCc2cn3cccnc3n2)n1-c1ccccc1	+	89*	5	56	-7	5
CCCCn1c(=O)[nH]c(=O)c2c1nc(-c1cc3c(cc1Br)OCO3)n2C	i	0	-7	21	-4	-2
Cc1ccccc1NC(=O)c1sc2nc3c(c(-c4ccco4)c2c1N)CCC3	+	88*	-1	76*	14	4
O=C(CCl)N1N=C(c2ccco2)CC1c1ccco1 (stereo unspecified)	+	54*	38	24	7	40
COCC(=O)NCc1ccc2c(c1)cc(C)n2C	i	28	-4	-7	34	-1
COc1ccc(NC(=S)Nc2nc(CC(=O)Nc3ccccc3OC)cs2)cc1	i	-4	0	30	34	2
CC(C)Cc1nnc(NC(=O)c2cc([N+](=O)[O-])ccc2N2CCOCC2)s1	i	-8	-5	x	-21	17
Cc1cccc(-n2ccnc2SCC(=O)Nc2ccc3c(c2)OCCO3)c1	i	2	-5	14	-8	-1
Cc1cc(=O)n2c3ccccc3n(CC(O)CN3CCCC3)c2c1C#N (stereo unspecified)	i	9	-4	62*	-7	3
COc1ccc(C(=O)Oc2ccc[nH]c2=O)cc1	i	8	-8	2	-11	-9

Assay outcomes: PubChem BioAssay, Sanford-Burnham Center for Chemical Genomics
